Test systems include STK36; STK39; SYK; SgK110; TAOK1; TAOK2; TAOK3; TBK1; TEC; TESK1; TGFBR1; TGFBR2; TIE1; TLK1; TLK2; TNIK; TNK1; TNK2.
What all share (details): concentration: 1 μM, replicates: in singlicate; n = 1
The next assay has as its system T1, TAK1.
T1 construct: gene MAP3K7

The test system of the next assay is T2, TIE2.
T2 construct: gene TEK
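Further: KINOMEscan kinase panel screen.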

Consider `O=C(Nc1c(F)cccc1F)c1cc(C(=O)c2ccccc2F)c[nH]1` [GSK1326180], for which the “%Inh” value in the assay on STK36 came out at 0%; in the assay with STK39 it was 0%; in the assay on SYK, 22%; in the assay on SgK110, 0%; with TAK1, 0%; in the assay on TAOK1, 0%. The “%Inh” value in the assay on TAOK2 amounted to 0%; with TAOK3, 0%; with TBK1, 3%; with TEC, 7%; with TESK1 it was 10%; in the assay on TGFBR1, 0%. Besides, the “%Inh” value came to 6% with TGFBR2; 0% with TIE1; 0% with TIE2; 0% in the assay with TLK1; 0% with TLK2; 20% in the assay on TNIK. Besides, the “%Inh” value in the assay on TNK1 and with TNK2 was 8% in each case.

For `O=C1NC(=O)C(c2ccccc2Cl)=C1Nc1cccc(Cl)c1` [SB-342409], the “%Inh” value with STK36 stood at 0%; in the assay on STK39, 9%; in the assay on SYK it was 0%; in the assay with SgK110, 0%; in the assay on TAK1, 0%; with TAOK1, 0%. The “%Inh” value in the assay on TAOK2 is 0%; with TAOK3, 11%; in the assay with TBK1, 7%; with TEC, 13%; with TESK1, 20%; in the assay on TGFBR1 it was 4%. The “%Inh” value in the assay with TGFBR2 was determined as 71%; in the assay on TIE1, 7%; with TIE2 it was 0%; in the assay with TLK1 it was 68%; in the assay with TLK2, 50%; with TNIK, 0%. Moreover, the “%Inh” value in the assay on TNK1 was 12%; with TNK2, 18%.

With `Cl.O=C(Nc1ccc(Oc2ccc3[nH]c(NC(=O)c4ccco4)nc3c2)cc1)Nc1cc(C(F)(F)F)ccc1F` [GW683134], the “%Inh” value with STK36 is 0%; in the assay with STK39, 12%; in the assay on SYK, 31%; with SgK110 it was 0%; in the assay with TAK1, 89%; in the assay on TAOK1 it was 0%. The “%Inh” value came out at 0% in the assay on TAOK2; 0% in the assay on TAOK3; 0% in the assay on TBK1; 13% with TEC; 36% with TESK1; 0% in the assay on TGFBR1. Moreover, the “%Inh” value turned out to be 0% in the assay with TGFBR2; 100% in the assay with TIE1; 99.8% in the assay on TIE2; 0% with TLK1; 3% with TLK2; 0% in the assay with TNIK. For the same compound, the “%Inh” value in the assay on TNK1 was found to be 56%; with TNK2, 8%.

Take `CC(C)c1nc(-c2ccc(F)c(NS(=O)(=O)c3c(F)cccc3F)c2)c(-c2ccnc(Nc3ccc(N4CCOCC4)nc3)n2)s1` [GSK1804250]: the “%Inh” value in the assay on STK36 is recorded as 100%; in the assay on STK39 it was 11%; with SYK it was 46%; in the assay with SgK110, 0%; in the assay on TAK1 it was 46%; in the assay with TAOK1, 4%. For the same compound, the “%Inh” value with TAOK2 came out at 0%; in the assay on TAOK3, 5%; in the assay on TBK1, 6%; in the assay with TEC, 45%; in the assay with TESK1 it was 96.2%; with TGFBR1, 90.8%. The “%Inh” value in the assay with TGFBR2 is given as 92.9%; in the assay on TIE1 it was 87%; in the assay on TIE2, 98.9%; with TLK1, 19%; in the assay on TLK2, 11%; with TNIK, 27%. Further, the “%Inh” value with TNK1 was found to be 100%; in the assay with TNK2, 99.5%.

Take `N#CC1(c2cccc(C(=O)Nc3cccc(Oc4ccc5nc(NC(=O)C6CC6)sc5n4)c3)c2)CC1`: the “%Inh” value in the assay on STK36 is recorded as 0%; in the assay with STK39, 0%; in the assay with SYK, 22%; in the assay on SgK110, 17%; in the assay on TAK1 it was 0%; in the assay with TAOK1, 0%. In addition, the “%Inh” value is 28% in the assay with TAOK2; 0% in the assay with TAOK3; 15% in the assay on TBK1; 0% in the assay on TEC; 9% with TESK1; 0% with TGFBR1. Also, the “%Inh” value stood at 0% in the assay on TGFBR2; 73% with TIE1; 37% in the assay with TIE2; 0% in the assay with TLK1; 0% in the assay on TLK2; 53% with TNIK. Moreover, the “%Inh” value stood at 76% in the assay on TNK1 and 0% with TNK2.

`NCCC(NC(=O)c1cc(Br)c(-c2ccnc3[nH]ccc23)s1)c1ccccc1.O=C(O)C(F)(F)F.O=C(O)C(F)(F)F` (stereo not drawn) [GSK1307810]: the “%Inh” value in the assay with STK36 is 0%; in the assay with STK39, 5%; in the assay with SYK, 18%; with SgK110, 70%; in the assay with TAK1, 51%; in the assay with TAOK1, 48%. Also, the “%Inh” value in the assay on TAOK2 is 10%; in the assay on TAOK3, 0%; in the assay on TBK1, 5%; in the assay on TEC, 0%; in the assay on TESK1 it was 6%; in the assay on TGFBR1 it was 3%. Also, the “%Inh” value in the assay with TGFBR2 came out at 0%; with TIE1, 73%; with TIE2, 0%; in the assay on TLK1, 23%; with TLK2, 0%; in the assay with TNIK, 52%. In addition, the “%Inh” value came to 0% in the assay on TNK1 and 9% with TNK2.

As for `COc1cccc(-c2nc(-c3ccccc3)[nH]c2-c2ccncc2)c1` [SB-610250], the “%Inh” value in the assay with STK36 is given as 30%; in the assay with STK39 it was 19%; in the assay on SYK, 23%; with SgK110, 20%; with TAK1, 0%; in the assay with TAOK1, 0%. The “%Inh” value with TAOK2 is 0%; with TAOK3, 0%; in the assay with TBK1, 0%; in the assay with TEC, 4%; in the assay with TESK1, 22%; in the assay on TGFBR1, 17%. For the same compound, the “%Inh” value in the assay with TGFBR2 amounted to 5%; in the assay on TIE1, 0%; in the assay on TIE2, 0%; with TLK1 it was 0%; in the assay with TLK2, 0%; in the assay on TNIK it was 0%. For the same compound, the figures for the “%Inh” value in the assay on TNK1 and in the assay on TNK2 were 0% and 8%, respectively.

For `CCNC(=O)/C=C/c1n[nH]c2cc(Sc3ccccc3C(=O)NC)ccc12`, the “%Inh” value in the assay with STK36 is reported as 35%; in the assay with STK39 it was 0%; with SYK, 20%; with SgK110 it was 15%; in the assay on TAK1, 26%; in the assay on TAOK1 it was 0%. Further, the “%Inh” value in the assay on TAOK2 stood at 0%; in the assay with TAOK3, 8%; with TBK1, 13%; in the assay with TEC it was 0%; with TESK1, 10%; with TGFBR1, 5%. Moreover, the “%Inh” value with TGFBR2 was 0%; with TIE1, 59%; with TIE2, 20%; in the assay on TLK1 it was 12%; in the assay on TLK2 it was 0%; in the assay with TNIK it was 57%. The “%Inh” value in the assay on TNK1 was 67%; in the assay with TNK2, 27%.

With `COC(=O)Nc1nc2cc(Oc3ccc(NC(=O)Nc4cccc(SC)c4)cc3)ccc2[nH]1.Cl` [GW697999], the “%Inh” value in the assay with STK36 is recorded as 8%; with STK39, 0%; with SYK it was 23%; with SgK110, 0%; with TAK1, 36%; in the assay with TAOK1, 0%. Moreover, the “%Inh” value in the assay on TAOK2 was 0%; in the assay on TAOK3, 0%; with TBK1, 0%; in the assay on TEC, 5%; with TESK1, 3%; in the assay with TGFBR1, 25%. In addition, the “%Inh” value was determined as 0% in the assay with TGFBR2; 96.5% with TIE1; 93.2% in the assay on TIE2; 0% with TLK1; 0% with TLK2; 0% in the assay on TNIK. The “%Inh” value with TNK1 came out at 4%; with TNK2 it was 10%.

Values taken from publication PMC5540273 (PLoS ONE, 2017).
